Reference: PubChem BioAssay (EPA / NIEHS)
Records with an inconclusive call do not appear. Calls of active or inactive are those of the source. Rule for the calls, unless noted: active = hit-call score of the fitted dose curve at least 0.9, where 1 is the maximum; inconclusive = response in the unintended direction; inactive = score below 0.9.

Assays:
[1] = CCTE_Mundy_HCI_Cortical_Synap_Neur_Matur_NeuriteCount: CCTE's Synaptogenesis and Neurite Maturation Assay in rat cortical cells for Neurite Count, Mundy Lab (AID 2284222; active = hit-call score of the fitted dose curve at least 0.9, where 1 is the maximum; inactive = score below 0.9)
Summary of the method: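 Rat primary cortical cells; AraC added at DIV 5, chemicals dosed with media change at DIV 7 through DIV 12. MAP2/synaptophysin/Hoechst immunostaining, high-content imaging of neurite number; fitted relative to DMSO.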

[2] = UKN2_HCS_IMR90_cell_viability: Viability Assessment in the University of Konstanz (UKN) Leist Lab Neural Crest Cell Migration Assay in human induced IMR90 Pluripotent Stem Cells (UKN2) (AID 2284233; active = hit-call score of the fitted dose curve at least 0.9, where 1 is the maximum; inactive = score below 0.9;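 note: viability of neural crest cells differentiated from IMR90 iPSC measured by calcein-AM fluorescence imaging; cells exposed to compound for 24 h after a 24 h migration phase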)
Summary of the method: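 Neural crest cells derived from IMR90 iPSC migrate into a stopper-free zone for 24 h in EGF/FGF medium, then are exposed to compound for 24 h. Viability assessed by calcein-AM and Hoechst staining with high-content imaging, fitted bidirectionally versus DMSO.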

[3] = CCTE_Mundy_HCI_Cortical_NOG_BPCount: CCTE's Neurite Outgrowth Assay in rat cortical cells for Branch Point Count, Mundy Lab (AID 2284237; active = hit-call score of the fitted dose curve at least 0.9, where 1 is the maximum; inactive = score below 0.9;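 note: branch points counted about two days after chemical exposure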)
Summary of the method: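 Measured 50.33 h after dosing, this morphology endpoint uses rat primary cortical cultures labelled for betaIII-tubulin. Branch points are quantified by high-content imaging, with DMSO as negative control and baseline.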

[4] = CCTE_Mundy_HCI_hNP1_CellTiter: CCTE's Cell Titer-Glo 2 Assay in human neuroprogenitor cells for Viability, Mundy Lab (AID 2284241);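 note: a hit is a drop in ATP luminescence versus DMSO meaning reduced viability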
Summary of the method: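 Viability read as luminescent ATP content (CellTiter-Glo, 30 min room temperature) twenty-four hours after dosing, relative to DMSO. Cells: WA09-derived hNP1 neuroprogenitors on poly-L-ornithine/laminin, plated 40 to 44 hours before chemical.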

[5] = IUF_NPC4_neurite_area_120hr: Leibniz Research Institute for Environmental Medicine (IUF) 120-hour Neuronal Morphology Assay for Neurite Area (NPC4) (AID 2284305)
Summary of the method: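 Human fetal neural progenitor spheres (0.3 mm) plated on poly-D-lysine/laminin in N2 differentiation medium, exposed 120 h (7 concentrations, DMSO ≤0.1%, half-medium refresh day 3). Fixed, TUBB3 immunostained; mean neurite area per neuron by Omnisphero skeletonization.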

[6] = CCTE_Mundy_HCI_iCellGluta_NOG_NeuronCount: CCTE's Neurite Outgrowth Assay in iCellGluta cells for Neuron Count, Mundy Lab (AID 2284340);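 note: cells fixed about 48 h after compound addition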
Summary of the method: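 Neuron count read by automated high-content imaging of Hoechst 33342 and betaIII-tubulin/Alexa Fluor-488 labelling in human iPSC glutamatergic neurons. Activity fitted relative to DMSO.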

[7] = CCTE_Mundy_HCI_iCellGluta_NOG_NeuriteCount: CCTE's Neurite Outgrowth Assay in iCellGluta cells for Neurite Count, Mundy Lab (AID 2284342);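 note: chemical exposure about 48 hours starting 2 hours after plating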
[8] = tested on: Thyroperoxidase (TPO), gene 54314; experiment: CCTE_Simmons_AUR_rTPO: CCTE's Amplex UltraRed Assay for Thyroperoxidase (TPO) Inhibition, Simmons Lab (AID 2283662);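 note: potency for loss of signal meaning inhibition of peroxidase activity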
Summary of the method: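 Rat thyroid microsomes (5 ug protein) with 25 uM Amplex UltraRed and 300 uM H2O2 in 200 mM phosphate buffer, 30 min at 37C in dark; fluorescence 544/590 nm. Eight concentrations, 5 nM–87.5 uM final, 0.5% DMSO, triplicate biological replicates.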

[9] = target: Luciferin 4-monooxygenase (Photinus pyralis) (UniProt P08659); experiment: CCTE_Simmons_QuantiLum_inhib_2: CCTE's Firefly Luciferase Inhibition Assay, Simmons Lab (AID 2283767)
Chain of Luciferin 4-monooxygenase (Photinus pyralis) (P08659 whole entry, looked up): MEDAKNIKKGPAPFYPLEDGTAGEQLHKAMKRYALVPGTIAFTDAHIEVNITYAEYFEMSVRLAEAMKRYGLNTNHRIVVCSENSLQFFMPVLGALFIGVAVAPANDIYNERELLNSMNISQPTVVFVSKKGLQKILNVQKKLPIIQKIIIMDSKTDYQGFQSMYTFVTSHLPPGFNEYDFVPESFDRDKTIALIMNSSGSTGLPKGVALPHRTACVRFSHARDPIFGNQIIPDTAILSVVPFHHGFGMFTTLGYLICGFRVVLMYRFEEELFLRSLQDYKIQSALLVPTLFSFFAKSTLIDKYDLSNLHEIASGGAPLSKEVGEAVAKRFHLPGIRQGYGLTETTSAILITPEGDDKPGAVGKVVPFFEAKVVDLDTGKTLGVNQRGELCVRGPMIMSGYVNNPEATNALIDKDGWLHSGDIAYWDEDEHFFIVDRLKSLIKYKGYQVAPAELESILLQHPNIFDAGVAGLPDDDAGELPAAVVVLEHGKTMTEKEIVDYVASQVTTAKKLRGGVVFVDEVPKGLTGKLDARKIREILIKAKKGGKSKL
Summary of the method: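 Cell-free recombinant firefly luciferase (5 ng/well) in 200mM potassium phosphate with 1 mg/ml BSA, 30 min at 37C with 8 concentrations from 5 nM to 87.5 uM [final], 0.5% DMSO. Luminescence read after D-luciferin (150uM)/dATP (147uM) reagent injection, pH 7.8; triplicates.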

SMILES | AC50 [1] | outcome [2] | AC50 [3] | AC50 [4] | AC50 [5] | AC50 [6] | AC50 [7] | AC50 [8] | outcome [9]
Cc1c(O)cccc1C(=O)N[C@@H](CSc1ccccc1)[C@H](O)CN1C[C@H]2CCCC[C@H]2C[C@H]1C(=O)NC(C)(C)C | 5.46 µM (active) | inactive | 15.4 µM (active) | 11.1 µM (active) | 8.75 µM (active) | 39.4 µM (active) | 37.4 µM (active) |  | 
Cc1c(N(C)CS(=O)(=O)O)c(=O)n(-c2ccccc2)n1C |  |  |  |  |  |  |  | 8.64 µM (active) | inactive
